Compounds with a hit are over-represented: about 11% of the library has one in this group of screens.
PNC inhibitor: High Content Assay for Compounds that inhibit the Assembly of the Perinucleolar Compartment; PC3M PTB-GFP, PNC prevalence imaging, 16 h; stronger effect = lower value; activity change (PNC), negative = inhibition, % at 10 µM; 140,000 compounds, 3.1% hits; AID 2417, 2010;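 active = readout at or below -70, meaning at least 70% loss of cells showing the perinucleolar compartment, a nuclear body marking cancer cells; inconclusive = readout between -30 and a set limit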
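Compounds are pinned in duplicate onto adhered PC3M cells stably expressing GFP-tagged PTB and incubated 16 h at 37 C. Cells are then fixed, nuclei stained with Hoechst, and PNC-positive cells counted.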
NPSR antag: qHTS Assay for Antagonists of the Neuropeptide S Receptor: cAMP Signal Transduction; Potency, µM (highest dose often 38.3 µM), actives largely listed as inhibitors; Q6W5P4; CHO-NPSR cells, cAMP TR-FRET, antagonist mode; 220,000 compounds, 1% hits; AID 1461, 2008; active = well fitted curve in the direction sought with a large enough effect; inconclusive = small, poorly fitted or top-dose-only effect, or another doubt; inactive = no such curve, though single readings can be large; an effect the other way counts as inactive or inconclusive; note: nearly all actives have a fitted effect of over 50% in size
IMPase Li cell: qHTS Assay for Identifying the Cell-Membrane Permeable IMPase Inhibitors: Potentiation with Lithium | CHO-M1 cells, IP1 TR-FRET (IP-One), carbachol + lithium | Potency, µM (series often up to 59.4 µM), most hits filed as inhibitors | 210,000 compounds, 0.35% hits; active = well fitted curve in the direction sought with a large enough effect; inconclusive = small, poorly fitted or top-dose-only effect, or another doubt; inactive = no such curve, though single readings can be large; an effect the other way counts as inactive or inconclusive;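 note: IP1 builds up when IMPase is blocked and the TR-FRET signal falls; nearly all actives have a fitted effect of over 50% in size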
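CHO cells stably expressing M1 receptor (2000/well) were cultured 16–30 h, then exposed to compounds with a small lithium addition for 30 min at 37C. IP1 was measured by TR-FRET competition; AC50 from Hill fits.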
ALDH1A1 inh: qHTS Assay for Inhibitors of Aldehyde Dehydrogenase 1 (ALDH1A1); Aldehyde dehydrogenase 1A1 (Homo sapiens), P00352; Purified ALDH1A1, NADH fluorescence, propionaldehyde substrate; Potency, µM (top dose mostly 75.3 µM), usual class: inhibitors; 220,000 compounds, 7.3% hits; AID 1030, 2008
HPGD inh: qHTS Assay for Inhibitors of HPGD (15-Hydroxyprostaglandin Dehydrogenase); 15-hydroxyprostaglandin dehydrogenase [NAD(+)] (Homo sapiens), P15428; purified HPGD, NADH fluorescence kinetic, PGE2 substrate; Potency, µM, actives largely listed as inhibitors; 150,000 compounds, 4.3% hits; AID 894, 2007
Target sequence (P15428 whole entry, looked up): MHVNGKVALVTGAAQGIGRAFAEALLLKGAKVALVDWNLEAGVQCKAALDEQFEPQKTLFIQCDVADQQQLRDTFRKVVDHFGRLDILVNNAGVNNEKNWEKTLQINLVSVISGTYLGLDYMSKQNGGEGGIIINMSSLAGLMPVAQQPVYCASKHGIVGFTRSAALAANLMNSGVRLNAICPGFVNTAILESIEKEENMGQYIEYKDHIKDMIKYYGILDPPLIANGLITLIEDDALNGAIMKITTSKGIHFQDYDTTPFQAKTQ
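20 nM HPGD preincubated 15 min at room temperature with compound in 50 mM Tris-HCl pH 8, 0.01% Tween 20. Started with 1 mM NAD+ and 30 uM prostaglandin E2; NADH fluorescence (360/450 nm) read 5 times over 30-s intervals, last minus first.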
IMPase cell inh: qHTS Assay for Identifying the Cell-Membrane Permeable IMPase Inhibitors | Inositol monophosphatase 1 (Rattus norvegicus), P97697 | CHO-M1 cells, IP1 accumulation, HTRF TR-FRET ratio | inhibition (IP1 accumulation), % at 46.1 µM | 120,000 tested, under 10 active | AID 901, 2007; active = well fitted curve in the direction sought with a large enough effect in the signal ratio, not every such curve was filed as active; inconclusive = small, poorly fitted or top-dose-only effect, or a change in a side signal; inactive = no such curve, though single readings can be large or run the other way; the % refers to the signal ratio;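 note: cells stimulated with carbachol in lithium chloride buffer; higher means more IMPase inhibition seen as more IP1 and lower FRET ratio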
Target sequence (P97697 whole entry, looked up): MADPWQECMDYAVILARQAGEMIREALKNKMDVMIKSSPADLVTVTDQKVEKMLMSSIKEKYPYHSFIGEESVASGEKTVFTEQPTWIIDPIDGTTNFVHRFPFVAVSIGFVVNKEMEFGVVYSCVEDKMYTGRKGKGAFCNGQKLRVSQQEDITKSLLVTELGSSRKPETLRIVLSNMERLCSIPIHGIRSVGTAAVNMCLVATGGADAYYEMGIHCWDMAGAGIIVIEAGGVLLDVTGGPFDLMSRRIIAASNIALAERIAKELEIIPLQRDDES
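Measured: the HTRF emission ratio (665/620 nm) plus the 620 nm donor channel, each fitted to the Hill equation to give AC50. Cells were CHO-M1 given compounds up to 46 uM and a 30 min carbachol stimulation at 37C.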
Large screens that a line does not name were inactive. Unless noted, calls come from the whole dose curve; as a rule, active = well fitted inhibition curve with a large enough effect (not every such curve was filed as active); inconclusive = small, poorly fitted or top-dose-only effect, or another doubt; inactive = no such curve, though single readings can be large or run the other way.

c1ccc(-c2cc(N3CCOCC3)nc(-c3ccccc3)n2)cc1	PNC inhibitor -83, NPSR antag inconclusive
COc1ccccc1N(C)S(=O)(=O)c1ccc(C(=O)OCC(=O)N(C)c2ccccc2)cc1	ALDH1A1 inh 32µM (no result: PNC inhibitor, HPGD inh, IMPase cell inh)
O=C(c1ccccn1)N(Cc1ccco1)C1(C(=O)NC2CCCC2)CCCCC1	none
O=C(CN1CCCCCC1)Nc1ccc(F)c(F)c1	ALDH1A1 inh 22µM
O=[N+]([O-])c1ccc(N2CCN(C(=S)Nc3ccccc3)CC2)cc1	ALDH1A1 inh 1.41µM (no result: PNC inhibitor, HPGD inh, IMPase cell inh)
COc1ccc(NC(=S)Nc2nc(CC(=O)Nc3ccccc3OC)cs2)cc1	PNC inhibitor inconclusive, ALDH1A1 inh inconclusive
Cc1ccccc1-c1noc(CCC(=O)NCC2CCCO2)n1 (configuration not stated)	HPGD inh 16µM
O=C1C2C3C=CC([C@@H]2C(=O)N1C1CCCCC1)[C@H]1C(=O)N(C2CCCCC2)C(=O)C31 (some centres not stated)	ALDH1A1 inh 1.41µM
CCOC(=O)c1ccc(NC(=O)N(CC)CC)cc1	PNC inhibitor -92
CSc1nnc(-c2sc3cc(C(F)(F)F)cnc3c2-c2ccccn2)n1C	PNC inhibitor inconclusive, ALDH1A1 inh inconclusive, HPGD inh inconclusive
O=C(O)c1ccccc1-c1ccccc1C(=O)Nc1ccc2c(c1)[nH]c(=O)c1ccccc12	none (no result: PNC inhibitor, IMPase cell inh)
CCNc1c(C(=O)O)ccc2c1C(=O)c1ccccc1C2=O	PNC inhibitor -85
O=C(NC1CCCCC1)C(c1ccncc1)N(Cc1ccccc1)C(=O)c1ccc(-c2ccccc2)[nH]1 (configuration not stated)	NPSR antag inconclusive, ALDH1A1 inh 22.4µM
CC(C)(C)Nc1nc(SCC(=O)Nc2ccccc2)nc(N2CCOCC2)n1	ALDH1A1 inh inconclusive (no result: PNC inhibitor, HPGD inh, IMPase cell inh)
CCN1CCN(CCc2nc3cc(NC(=O)COc4ccc(Cl)cc4)ccc3n2C)CC1	none (no result: PNC inhibitor, IMPase Li cell, ALDH1A1 inh, HPGD inh, IMPase cell inh)
CC(=O)Nc1ccc(NC(=O)c2ccc(COc3ccc4c(C)cc(=O)oc4c3)cc2)cc1	ALDH1A1 inh inconclusive, HPGD inh inconclusive (no result: IMPase cell inh)
COc1ccccc1-c1nc2ccccc2nc1-c1ccccc1OC	ALDH1A1 inh inconclusive (no result: IMPase cell inh)
O=C(Nc1nccs1)c1ccc(COc2ccc(Cl)cc2)o1	none
O=C(O)c1cc2nc3c(c(C(F)(F)F)n2n1)CCc1ccccc1-3	PNC inhibitor -87
Cc1ccc(NC(=O)Cn2c(=O)oc3ccccc32)cc1	none (no result: PNC inhibitor, HPGD inh, IMPase cell inh)
Cc1ccc2cc(CCNC(=O)c3ccc(S(=O)(=O)N4CCCCC4)cc3)c(=O)[nH]c2c1	ALDH1A1 inh 14µM (no result: PNC inhibitor, HPGD inh, IMPase cell inh)
COc1ccc(N2C(=O)CSC23C(=O)N2CCCc4cccc3c42)cc1 (configuration not stated)	ALDH1A1 inh 11µM
Nn1c(SC/C=C/c2ccccc2)nnc1-c1cccnc1	ALDH1A1 inh 13µM
O=C(Cn1cnc2c(cnn2-c2ccccc2)c1=O)N1CCOCC1	none
CC1CCCCN1C(=O)/C=C/c1ccccc1[N+](=O)[O-] (configuration not stated)	none (no result: PNC inhibitor, HPGD inh, IMPase cell inh)
Cn1c(-c2ccccc2)c(O)c(=O)c2ccccc21	none (no result: PNC inhibitor, NPSR antag, IMPase Li cell, HPGD inh, IMPase cell inh)
CC(=O)c1c(C)[nH]c(C(=O)OCC(=O)Nc2cc(S(=O)(=O)N3CCCC3)ccc2Cl)c1C	PNC inhibitor -108
O=C(CC1OC(=O)c2ccccc21)Nc1ccccc1N1CCOCC1 (configuration not stated)	PNC inhibitor inconclusive
Cc1ccc(NC(=O)COC(=O)C(NS(=O)(=O)c2ccc(Cl)cc2)C(C)O)cc1C (configuration not stated)	PNC inhibitor inconclusive, ALDH1A1 inh 1.3µM (no result: IMPase cell inh)
CSc1ccccc1C(=O)Nc1ncc(C)s1	none
COc1ccc([N+](=O)[O-])cc1N(CC(=O)O)S(C)(=O)=O	ALDH1A1 inh 31.6µM (no result: PNC inhibitor, HPGD inh, IMPase cell inh)

Assay outcomes from PubChem.
